JMJD2A Tudor = qHTS Assay for Inhibitors of JMJD2A-Tudor Domain | 4.4% of 390,000 active | Potency, µM (doses to about 114 µM), for the others: top-dose activity change, negative = inhibition, hits mostly inhibitors | Lysine-specific demethylase 4A (Homo sapiens), O75164 | AlphaScreen JMJD2A-Tudor / H3K4me3 peptide binding; also: potency is read from the fitted curve at half-maximal effect; % is scaled to controls: 0 for no effect and ±100 for the full control effect; nearly all actives have a fitted effect of over 50% in size
HP1b chromo inh = HTS for Inhibitors of HP1-beta Chromodomain Interactions with Methylated Histone Tails; Chromobox protein homolog 1 (Homo sapiens), P83916; 0.56% of 390,000 active; AID 540317, 2011; AlphaScreen HP1-beta / biotin-H3K9me3 peptide binding; Potency, µM (highest dose often 114 µM), for the others: at the highest dose activity change, negative = inhibition, actives largely listed as inhibitors; also: potency is read from the fitted curve at half-maximal effect; nearly all actives have a fitted effect of over 70% in size
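HP1-beta protein (50 nM final) preincubated 30 min at room temperature with biotinylated H3(1-18)K9me3 peptide (50 nM) in PBS pH 7.4, 0.01% Tween-20, then compound added for 30 min. AlphaScreen streptavidin donor/nickel chelate acceptor beads (10 ug/mL final), 30 min dark, luminescence read.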
GCN5L2 inh = qHTS Assay for Inhibitors of GCN5L2 | Histone acetyltransferase KAT2A (Homo sapiens), Q92830 | GCN5L2 HAT assay, ThioGlo1 CoA-SH fluorescence | Potency, µM (titrated, usually from 58.9 µM), for inactives: at the top dose activity change, negative = inhibition, usual class: inhibitors | 0.21% of 390,000 active; also: potency is read from the fitted curve at half-maximal effect; % is scaled to controls: 0 for no effect and ±100 for the full control effect
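Fluorescence readout, Ex340nm/Em540nm: ThioGlo1 (50uM final) reacts with free CoA thiol released as 20nM GCN5L2 acetylates H3(1-25) peptide (75uM) using acetyl-CoA (70uM). Compound and enzyme sat 15 min beforehand; 20 min room-temperature reaction.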
PLK1 PBD inh = qHTS for Inhibitors of PLK1-PDB (polo-like kinase 1 - polo-box domain): Primary Screen. Serine/threonine-protein kinase PLK1 (Homo sapiens), P53350. Plk1 PBD binding of FITC phosphopeptide, fluorescence polarization. Potency, µM, for the others: max response, negative = inhibition, actives largely listed as inhibitors. 2.8% of 360,000 active; also: potency is read from the fitted curve at half-maximal effect; series mostly up to about 57 µM; % is scaled to controls: 0 for no effect and ±100 for the full control effect; nearly all actives have a fitted effect of over 65% in size
Target sequence (P53350 whole entry, looked up, the tested form may be a part): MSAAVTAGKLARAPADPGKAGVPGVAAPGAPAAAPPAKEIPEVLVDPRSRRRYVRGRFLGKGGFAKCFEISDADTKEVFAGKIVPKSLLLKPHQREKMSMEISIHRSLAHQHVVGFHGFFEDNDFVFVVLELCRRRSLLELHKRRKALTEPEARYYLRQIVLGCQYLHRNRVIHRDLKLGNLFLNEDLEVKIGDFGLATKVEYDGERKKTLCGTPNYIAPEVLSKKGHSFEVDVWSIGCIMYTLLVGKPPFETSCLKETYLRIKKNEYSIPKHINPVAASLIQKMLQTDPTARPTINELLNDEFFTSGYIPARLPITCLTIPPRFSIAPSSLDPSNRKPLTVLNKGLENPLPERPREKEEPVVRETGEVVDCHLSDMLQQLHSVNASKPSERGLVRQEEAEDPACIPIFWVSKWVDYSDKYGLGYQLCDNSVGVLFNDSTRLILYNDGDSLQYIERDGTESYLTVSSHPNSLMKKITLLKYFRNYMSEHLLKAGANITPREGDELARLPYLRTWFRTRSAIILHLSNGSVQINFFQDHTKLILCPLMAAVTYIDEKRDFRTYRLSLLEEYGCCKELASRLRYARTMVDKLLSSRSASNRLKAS
PI5P4Ka inh = qHTS for Inhibitors of phosphatidylinositol 5-phosphate 4-kinase (PI5P4K); Phosphatidylinositol 5-phosphate 4-kinase type-2 alpha (Homo sapiens), P48426; PI5P4Kalpha enzyme, ADP-Glo luminescence, 60 min; active compounds read low; max response, %; 1.2% of 330,000 active; active = max response of -50% or lower; inconclusive = between -30% and -50%; inactive = -30% or higher; also: value at the top dose of about 77 µM; % is scaled to controls: 0 for no effect and ±100 for the full control effect
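Compounds were pin-transferred onto PI5P4Kalpha and substrate in HEPES pH 7.4 buffer with EGTA, CHAPS and 5% DMSO. ATP (5 microM final) started the reaction, which ran 60 minutes at room temperature before ADP-Glo detection.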
BAZ2B inh = qHTS Assay for Inhibitors of BAZ2B; AlphaScreen BAZ2B-H3K14Ac peptide displacement; Potency, µM (titrated, usually from 114 µM), inactives show top-dose activity change, negative = inhibition, most hits filed as inhibitors; Bromodomain adjacent to zinc finger domain protein 2B (Homo sapiens), Q9UIF8; AID 504333, 2011; 4.4% of 360,000 active; also: potency is read from the fitted curve at half-maximal effect; % is scaled to controls: 0 for no effect and ±100 for the full control effect; nearly all actives have a fitted effect of over 60% in size
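AlphaScreen luminescence quantifies BAZ2B engagement of H3K14Ac peptide; the protein and biotinylated peptide are both at 50 nM final, buffer PBS pH 7.4 with 0.01% Tween-20, all steps at room temperature.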
* hit, by the source's call; ? = inconclusive; · = no result shown; ! = a repeat was not active. Hits are enriched below; roughly 7% of the tested compounds scored in any of these assays. Unless noted, calls follow the shape of the dose curve; as a rule, active = well fitted curve in the direction sought with a large enough effect; inconclusive = small, poorly fitted or top-dose-only effect, or another doubt; inactive = no such curve, though single readings can be large; an effect the other way counts as inactive or inconclusive.

SMILES	JMJD2A Tudor	HP1b chromo inh	GCN5L2 inh	PLK1 PBD inh	PI5P4Ka inh	BAZ2B inh
CCc1nc2c(OCc3c(C)noc3C)cccn2c1N(C=O)Cc1ccccc1	·	·	·	-1%	-1	·
COc1ccccc1OCC(=O)N(Cc1ccc(N(C)C)cc1)CC1CCCO1 (stereo unspecified)	?	9%	-4%	·	·	?
Oc1ccc(C2CNCCc3c2cc(O)c(O)c3Cl)cc1 (stereo unspecified)	35µM*!	16%	-7%	-19%	5	10%
COc1ccc(N2CCN(S(=O)(=O)/C=C/c3ccccc3)CC2)cc1	-24%	8%	-5%	-9%	0	11%
N=C1/C(=C\c2ccc(Br)o2)C(=O)N=C2SC(CC(=O)N3CCOCC3)=NN12	89µM*	23%	-20%	-28%	?	50µM*
C#CCOCCOCCOCCNc1nc(N2CCN(C(=O)[C@H](CCCCN)n3cc([C@@H](N)CO)nn3)CC2)nc(N2CCN(C(=O)[C@H](Cc3cc4ccccc4[nH]3)n3cc([C@@H](N)Cc4ccc(O)cc4)nn3)CC2)n1	·	·	-2%	·	·	32µM*
O=C1NN(c2ccccc2)C(=O)/C1=C\c1coc2ccc(O)cc2c1=O	-27%	-9%	-2%	?	-68*	-37%
CCn1c(CC(=O)Nc2ccc(F)cc2)nnc1SCC(=O)Nc1nncs1	-6%	0%	-7%	-12%	-1	0%
NC(=O)N/N=C/c1ccc(N2CCOCC2)s1	-23%	9%	-3%	12%	2	-36%
C=CCn1c(-c2cc3c(s2)CCC(CC)C3)n[nH]c1=S (stereo unspecified)	?	-15%	-5%	-17%	?	-29%
NC(=O)COC(=O)c1ccc(Cl)c(S(=O)(=O)N2CCCCCC2)c1	-10%	9%	-11%	-3%	-1	·
COc1ccc(-c2c[n+]3c(n2-c2ccccc2)CCCCC3)cc1	-26%	2%	1%	30µM*	5	-2%
CN1C=CC=C/C1=C1\SC(=S)N(N)C1=O	1%	30%	-7%	-13%	-8	-27%
NC(CS(=O)O)C(=O)O (stereo unspecified)	35µM*	23%	·	3%	12	·
C(=N\N1CCN(Cc2cccc3ccccc23)CC1)/c1cccnc1	45µM*	-42%	2%	3%	·	40µM*
COc1ccc(S(=O)(=O)N2CCCCC2)cc1NC(=O)CCNC(=O)c1ccc(Br)cc1	-8%	34%	0%	1%	-2	1%
Cc1ccc(C(=O)NCC(=O)OCC(=O)N2CC(C)OC(C)C2)cc1 (stereo unspecified)	3%	12%	-3%	-14%	6	11%
COC(=O)c1ccc(Cl)cc1NC(=O)Nc1nnc(N(C)C2CCCCC2)s1	-13%	1%	0%	·	·	2%
Cc1ccc(OCCCCn2c(-c3ccc(Cl)cc3)nc3ccccc3c2=O)cc1	31%	64%	0%	·	·	23%
O=C(NC(C(=O)O)c1ccccc1)c1ccccc1 (stereo unspecified)	6%	41%	-6%	-1%	0	-3%
Cc1cccc(N2CCc3c2nc2ccc(Br)cc2c3N)c1	-30%	29%	-10%	0%	·	-36%
OCCN(Cc1ccccc1)Cc1ccc(Cl)cc1Cl	3.5µM*	?	?	-3%	·	?

Source: PubChem BioAssay
